For 13 compounds, growth results are on record in PubChem BioAssay (NCI).

The structures appear in SMILES notation. Compounds without any hit were thinned out: in the full panel of roughly 83,000, 20% have a hit.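 Method: cells in 96-well plates; compound added at one concentration; 48 h incubation; percent growth measured; values under 10 scored active.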 A number with no mark means an inactive call. The source made the active and inactive calls.

Some test systems named below: SR leukemia; RPMI-8226 leukemia; OVCAR-8 ovarian; OVCAR-5 ovarian; OVCAR-4 ovarian; SK-OV-3 ovarian; IGROV1 ovarian; OVCAR-3 ovarian; HS 578T breast; NCI/ADR-RES ovarian.
What all share (assay): NCI-60 one-dose screen, 48 h (100 = growth as untreated, 0 = no growth, -100 = all killed)
Conditions in all cases: 10 µM unless noted

With `CCN1CCN(c2nc(NNC(=O)Cc3ccccc3)nc(N3CCN(C(c4ccccc4)c4ccccc4)CC3)n2)CC1`, the growth was -22.3% (active) with SR leukemia; 36.6% in the assay with RPMI-8226 leukemia; 64.4% with OVCAR-8 ovarian; 102% in the assay with OVCAR-5 ovarian; 86.6% with OVCAR-4 ovarian; 114% in the assay with SK-OV-3 ovarian. Further, the growth was 64.1% in the assay with IGROV1 ovarian, 46.2% in the assay on OVCAR-3 ovarian, 96.1% in the assay on HS 578T breast and 90.4% with NCI/ADR-RES ovarian.
For the compound `CC[N+](CCCCCCCCCC[N+](CC)(c1ccccn1)c1ccccn1)(c1ccccn1)c1ccccn1`, the growth was -19.8% (active) in the assay on SR leukemia; 1.5% (active) in the assay on RPMI-8226 leukemia; 7.02% (active) in the assay on OVCAR-8 ovarian; 24.1% with OVCAR-5 ovarian; 20.5% in the assay with OVCAR-4 ovarian; 8.24% (active) in the assay with SK-OV-3 ovarian. Further, the growth with IGROV1 ovarian is -35.2% (active); in the assay with OVCAR-3 ovarian, 3.49% (active); in the assay with HS 578T breast, 28.5%; in the assay with NCI/ADR-RES ovarian, 63.6%.
With `CCOC(=O)/C(=C/CC/C(C)=C/CC/C(C)=C/CCc1ccoc1)CC(=O)N1CCCCC1`, the growth in the assay on SR leukemia is 19.8%; in the assay on RPMI-8226 leukemia, -5.3% (active); with OVCAR-8 ovarian, 72.4%; in the assay with OVCAR-5 ovarian, 64.6%; in the assay on OVCAR-4 ovarian it was 64.8%; in the assay with SK-OV-3 ovarian, 84.4%. Further, the growth in the assay on IGROV1 ovarian was 77.8%; in the assay with OVCAR-3 ovarian it was 12.5%; in the assay with HS 578T breast, 74.3%; in the assay on NCI/ADR-RES ovarian it was 50.6%.
Consider `CCOC(=O)CCC(=O)O[C@H]1[C@H](O[C@@H]2[C@@H](C)[C@H](O[C@H]3C[C@@](C)(OC)[C@@H](O)[C@H](C)O3)[C@@H](C)C(=O)O[C@H](CC)[C@@](C)(O)[C@H](O)[C@@H](C)C(=O)[C@H](C)C[C@@]2(C)O)O[C@H](C)C[C@@H]1N(C)C`, for which the growth in the assay with SR leukemia is 92%; in the assay with RPMI-8226 leukemia it was 97.2%; with OVCAR-8 ovarian, 106%; with OVCAR-5 ovarian it was 106%; with OVCAR-4 ovarian, 110%; with SK-OV-3 ovarian, 113%. Moreover, the growth in the assay with IGROV1 ovarian was 92.8%; in the assay with OVCAR-3 ovarian it was 125%; in the assay on HS 578T breast, 113%; with NCI/ADR-RES ovarian it was 108%.
As for `COc1ccc(Cl)cc1Nc1nc(C(F)(F)F)ccc1C(=O)N/N=C/c1c(Cl)cccc1Cl`, the growth in the assay with SR leukemia was 22%; with RPMI-8226 leukemia, 40.1%; in the assay on OVCAR-8 ovarian it was 55.2%; with OVCAR-5 ovarian, 75.3%; in the assay on OVCAR-4 ovarian, 39%; in the assay with SK-OV-3 ovarian, 49.7%. The growth was 29.6% in the assay with IGROV1 ovarian, -2.74% (active) with OVCAR-3 ovarian, 54.3% in the assay with HS 578T breast and 49.9% in the assay on NCI/ADR-RES ovarian.
Turning to `O=c1sc2ncnc3ncn1c32`, the growth is 33.2% in the assay on SR leukemia; 25.6% in the assay with RPMI-8226 leukemia; 78.3% in the assay on OVCAR-8 ovarian; 65.3% in the assay with OVCAR-5 ovarian; 48.7% in the assay on OVCAR-4 ovarian; 22.8% in the assay on SK-OV-3 ovarian. Further, the growth in the assay with IGROV1 ovarian was 96%; in the assay with OVCAR-3 ovarian, 17.6%; in the assay with HS 578T breast, 72.7%; in the assay with NCI/ADR-RES ovarian it was 70.1%.
On to `N#Cc1c(-c2ccccc2)cc(-c2ccccc2)n(CCCCCCC(=O)O)c1=O`, for which the growth in the assay with SR leukemia is 88.4%; in the assay on RPMI-8226 leukemia, 108%; in the assay on OVCAR-8 ovarian, 69.4%; in the assay with OVCAR-5 ovarian, 99.5%; in the assay with OVCAR-4 ovarian, 111%; in the assay with SK-OV-3 ovarian, 117%. For the same compound, the growth in the assay with IGROV1 ovarian was 105%; in the assay with OVCAR-3 ovarian it was 109%; with HS 578T breast, 101%; with NCI/ADR-RES ovarian it was 102%.
On to `CC(C)CC1NC(=O)C(CCCN)NC(=O)C(C(C)C)NC(=O)C2CCCN2C(=O)C(Cc2ccccc2)NC(=O)C(CC(C)C)NC(=O)C(CCCN)NC(=O)C(C(C)C)NC(=O)C2CCCN2C(=O)C(Cc2ccccc2)NC1=O` (stereo not given), for which the growth was -38.7% (active) with SR leukemia; -54.9% (active) in the assay with RPMI-8226 leukemia; -42.1% (active) in the assay on OVCAR-8 ovarian; -44.7% (active) in the assay on OVCAR-5 ovarian; 9.59% (active) in the assay with OVCAR-4 ovarian; -77.2% (active) with SK-OV-3 ovarian. The growth with IGROV1 ovarian was -34.9% (active); with OVCAR-3 ovarian it was -73.1% (active); with HS 578T breast it was -52.5% (active); in the assay with NCI/ADR-RES ovarian, 0.435% (active).
`CC(NC(=O)Oc1cccc2ccccc12)c1ccccc1` (stereo not given): the growth in the assay on SR leukemia was 90.8%; in the assay with RPMI-8226 leukemia it was 109%; with OVCAR-8 ovarian it was 96.9%; in the assay on OVCAR-5 ovarian, 123%; in the assay with OVCAR-4 ovarian it was 97.4%; in the assay with SK-OV-3 ovarian it was 111%. Moreover, the growth in the assay with IGROV1 ovarian was 116%; with OVCAR-3 ovarian, 103%; with HS 578T breast, 107%; in the assay on NCI/ADR-RES ovarian it was 97.6%.
For the compound `CN1CCN(c2nc3scc(-c4ccccc4)c3c(=O)[nH]2)CC1`, the growth in the assay with SR leukemia is 94.1%; in the assay with RPMI-8226 leukemia, 97.4%; in the assay with OVCAR-8 ovarian it was 106%; in the assay on OVCAR-5 ovarian it was 93%; in the assay with OVCAR-4 ovarian, 97.4%; in the assay on SK-OV-3 ovarian, 103%. Further, the growth with IGROV1 ovarian was 97.6%; in the assay with OVCAR-3 ovarian it was 102%; in the assay with HS 578T breast, 100%; in the assay on NCI/ADR-RES ovarian it was 99.2%.
Regarding `Nc1nc(Nc2ccccc2SSc2ccccc2Nc2nc(N)nc(C(Cl)(Cl)Cl)n2)nc(C(Cl)(Cl)Cl)n1`, the growth in the assay with SR leukemia is 14.8%; in the assay with RPMI-8226 leukemia it was 36.1%; in the assay on OVCAR-8 ovarian, 47.9%; in the assay with OVCAR-5 ovarian, 82%; in the assay with OVCAR-4 ovarian, 65.3%; in the assay on SK-OV-3 ovarian it was 121%. In addition, the growth with IGROV1 ovarian was 37%; in the assay on OVCAR-3 ovarian it was 64.6%; with HS 578T breast, 73.4%; with NCI/ADR-RES ovarian, 48.9%.
With `C[C@H](C(=O)N[C@@H](Cc1ccc(-c2ccccc2)cc1)C(=O)NC1CC(C)(C)N(C)C(C)(C)C1)c1ccc(-c2ccccc2)c(F)c1`, the growth in the assay on SR leukemia is -40.5% (active); in the assay with RPMI-8226 leukemia, -41.6% (active); with OVCAR-8 ovarian, -46.5% (active); in the assay on OVCAR-5 ovarian, -70.2% (active); in the assay with OVCAR-4 ovarian, -50.7% (active); in the assay on SK-OV-3 ovarian it was -33.3% (active). In addition, the growth is -26.4% (active) in the assay on IGROV1 ovarian, -82.9% (active) with OVCAR-3 ovarian, -35.1% (active) in the assay with HS 578T breast and -5.29% (active) in the assay on NCI/ADR-RES ovarian.
Take `CCOC(=O)CCN(c1c(Cl)ssc1=O)C(C)C`: the growth is 134% in the assay with SR leukemia; 105% in the assay with RPMI-8226 leukemia; 97.2% with OVCAR-8 ovarian; 87.2% in the assay with OVCAR-5 ovarian; 106% in the assay on OVCAR-4 ovarian; 116% with SK-OV-3 ovarian. For the same compound, the growth was -5.46% (active) in the assay with IGROV1 ovarian, 128% in the assay on OVCAR-3 ovarian, 103% with HS 578T breast and 105% with NCI/ADR-RES ovarian.
